Screening data from PubChem BioAssay.
In the library only some 19% were active in any assay of this set; here they are far more common.
HT1080-NT tox: kills 2HG-producing HT-1080-NT fibrosarcoma cells; HT-1080-NT fibrosarcoma viability, CellTiter-Glo ATP luminescence, 48 h; Potency, µM (series often up to 46.1 µM), for the others: at the highest dose activity, negative = less viability, usual class: cytotoxic; 1.6% of 360,000 active;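 also: NT is the 2HG producing partner of a matched IDH1 knockdown line; potency is read from the fitted curve at half-maximal effect; 0% = DMSO-treated cells and -100% = media-only wells without cells; nearly all actives have a fitted effect of over 55% in size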
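Luminescent CellTiter-Glo readout after 48 hours of compound exposure at 37 degrees C defined viability of HT-1080-NT cells. Activity was normalized to DMSO wells and cell-free media wells; concentration-response curves were fitted and assigned curve classes.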
DT40 TDP1 no CPT: qHTS for Inhibitors of human tyrosyl-DNA phosphodiesterase 1 (TDP1): qHTS in cells in absence of CPT; AID 686978, 2013; 15% of 420,000 active; Potency, µM (top dose mostly 46.2 µM), for inactives: at the top dose activity change, negative = growth inhibition, actives largely listed as inhibitors; DT40 Tdp1-/- hTDP1 cells, no CPT, ATP luminescence, 48 h; also: potency is read from the fitted curve at half-maximal effect; nearly all actives have a fitted effect of over 55% in size
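Camptothecin absent (DMSO only). Human TDP1-complemented DT40 knockout cells, 400 cells/well, 37 °C for minimum 48 hr; ATP measured via CellTiter-Glo, 30 min dark incubation, luminescence.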
DT40 TDP1 CPT: growth inhibition of DT40 Tdp1-/-;hTDP1 cells with camptothecin (screen for TDP1 inhibitors); chicken DT40 Tdp1-/-;hTDP1 cells + 20 nM CPT, ATP luminescence, 48 h; 12% of 420,000 active; Potency, µM (series often up to 46.2 µM), for inactives: top-dose activity change, negative = growth inhibition, most hits filed as inhibitors; also: potency is read from the fitted curve at half-maximal effect; nearly all actives have a fitted effect of over 55% in size
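Chicken DT40 Tdp1-/- cells complemented with human TDP1, 400 cells/well, exposed to compounds plus 20 nM camptothecin for at least 48 h at 37 C; viability read as ATP content by CellTiter-Glo luminescence.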
HT1080 IDH1KD tx: HT-1080 IDH1 knockdown cell toxicity (counter line); HT-1080 IDH1 knockdown viability, ATP luminescence, 48 h; Potency, µM (highest dose often 46.1 µM), for inactives: top-dose activity, negative = toxicity, most hits filed as cytotoxic; 2% of 360,000 active; AID 686971;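 also: potency is read from the fitted curve at half-maximal effect; 0% = DMSO wells and -100% = cell-free medium wells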
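Cytotoxicity counter-line: IDH1KD HT-1080, 48 h, CellTiter-Glo. Curves classed by r2, magnitude and activity.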
IL1B secr inh: inhibitors of inflammasome signaling (IL-1 beta secretion). THP-1 LPS/ATP IL-1B secretion, AlphaLISA, 16 h; active compounds read low. activity change, % at 57.5 µM. 4.7% of 360,000 active. AID 743279; in the data active = activity change below about -50%; inconclusive = mostly about -30% to -49%
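THP-1 cells pretreated 1 hr with compounds (up to 57.5 uM final), then stimulated with LPS (250 ng/mL final) plus ATP (1.25 mM final); secreted IL-1B measured by AlphaLISA after 16 hr, decreased signal indicating inhibition.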
Active calls of the source: *; ? = inconclusive; . = not tested or not shown; [ ] = dose if it differs, or a comment. Unless noted, calls follow the shape of the dose curve; as a rule, active = well fitted curve in the direction sought with a large enough effect; inconclusive = small, poorly fitted or top-dose-only effect, or another doubt; inactive = no such curve, though single readings can be large; an effect the other way counts as inactive or inconclusive. Unless noted, % is scaled to controls: 0 for no effect and ±100 for the full control effect.

SMILES | HT1080-NT tox | DT40 TDP1 no CPT | DT40 TDP1 CPT | HT1080 IDH1KD tx | IL1B secr inh
Cc1cc(C)c(NC(=O)CSc2nc3ccc(N4C(=O)c5ccccc5C4=O)cc3s2)c(C)c1 | 18% | -15% | 0% | 15% | 14
CCc1ccc(NC(=S)/N=C(\N)Nc2nc(C)c3cc(CC)ccc3n2)cc1 | ? | ? | ? | 10µM* | -64*
CCOC(=O)c1cc(-c2ccc(F)cc2)n(CCC(=O)Nc2nc3ccc(OC)cc3s2)c1C | . | 16µM* | 18µM* | . | .
c1ccc(CN=C(NCc2ccccc2)NCc2ccccc2)cc1 | ? | 2.9µM* | 2.3µM* | 16µM* | -80*
CS(=O)(=O)c1nc(S(=O)(=O)c2ccc(Cl)cc2)c(NCCCn2ccnc2)s1 | -2% | 20% | 5% | -4% | -56*
Cc1[nH]nc2c1C(c1cc(Br)cs1)C(C#N)=C(N)O2 (configuration not stated) | ? | 5.2µM* | 4.1µM* | ? | -101*
CN(C)c1ccc(S(=O)(=O)N2CCC(Cc3ccccc3)CC2)cn1 | 1% | ? | ? | 5% | 26
CCOc1ccc(N(CC(=O)N/N=C/c2ccccn2)S(=O)(=O)c2ccc(Cl)cc2)cc1 | ? | 21µM* | ? | ? | 33
O=C(CC1C(=O)CCCC1=O)c1ccccc1 | ? | ? | 13µM* | ? | -204*
Cc1ccc(-n2ncc3c(NC4CCCCC4)ncnc32)cc1Cl | . | 16µM* | 21µM* | . | .
CCC(CC)C(=O)N(C)c1c(C)nc2c(OCC3CCCCC3)cccn12 | ? | 13µM* | ? | ? | -16
CCOC(=O)c1cc(-c2cccnc2)nn1-c1ccccc1 | -14% | ? | 17% | -11% | -98*
COC(=O)C1=C(C)N(Cc2ccccc2)C(=NCc2cc(OC)c(OC)c(OC)c2)N[C@H]1c1ccc(Br)cc1 | -21% | 18µM* | 13µM* | ? | ?
O=C(CSc1ccc(-c2ccc(F)cc2)nn1)N1CCOCC1 | 14% | 2% | 1% | -1% | -3
CN(Cc1ccco1)c1nc(-c2ccoc2)nc2ccccc12 | . | -25% | ? | . | .
COC(=O)CSc1ccc(C#N)c(SCC(=O)OC)c1 | -5% | -22% | 6% | -8% | -105*
CCOC(=O)NC1(Nc2cccc(Cl)c2)Oc2ccccc2O1 | -9% | 23µM* | ? | -22% | 10
CSc1ccc(-c2sc(Nc3ccccc3)n[n+]2-c2ccccc2)cc1 | -5% | ? | 16µM* | -5% | -11
CCCCNC(=O)c1onc(CSc2ccc(F)c(F)c2)c1C(=O)O | -6% | -10% | 21µM* | 0% | 3
CN(C)CCNC(=O)Nc1ccc(F)cc1F | 16% | 0% | 5% | 17% | 1
CCOCCc1nnc(NC(=O)CS(=O)(=O)Cc2ccccc2)s1 | 11% | -19% | -15% | 11% | -8
CC(NC(=O)C12CC3CC(CC(C3)C1)C2)C(=O)NN=Cc1ccc([N+](=O)[O-])o1 (configuration not stated) | -2% | ? | ? | 0% | ?
CCOC(=O)C1CCN(c2nc3ccccc3nc2C(C#N)C(=O)OC(C)C)CC1 (configuration not stated) | 6% | 12µM* | 16µM* | 7% | -17
S=C(Nc1ccccc1)N1CCN(C/C=C/c2ccccc2)CC1 | -2% | ? | -26% | -10% | 11
CC(C)C(=O)Nc1ccc(NC(=O)c2ccc([N+](=O)[O-])cc2Cl)cc1 | -3% | 18µM* | ? | -6% | 17
SMILES | HT1080-NT tox | DT40 TDP1 no CPT | DT40 TDP1 CPT | HT1080 IDH1KD tx | IL1B secr inh
Cn1cccc1C1C=C(c2ccc(C(C)(C)C)cc2)Nc2ncnn21 (configuration not stated) | -3% | 23µM* | ? | -10% | -16
O=C(NCc1ccc(F)cc1)C1CCCN(S(=O)(=O)c2ccc(-n3cnnn3)cc2)C1 (configuration not stated) | 24% | ? | -29% | 16% | 6
CCOc1ccc(NC(=O)CN(C)C(=O)c2c(C)nn(Cc3ccccc3Cl)c2C)cc1OCC | 8% | -1% | -20% | -3% | -26
COc1ccc(NC(=O)N2CCCC2C(=O)NCc2ccc(F)cc2)cc1 (configuration not stated) | -5% | -29% | -2% | 1% | -1
CCOc1ccc(-c2ccc(NS(=O)(=O)c3cc(C)ccc3OC)cc2)nn1 | . | 23µM* | 13µM* | . | .
Cc1sc2ncnc(SCC(=O)Nc3nc(-c4ccc(F)c(F)c4)cs3)c2c1C | 0% | 21µM* | -11% | -3% | 33
Cc1ccc(Cl)cc1NCc1nnc2n1CCCCC2 | . | 4% | -1% | . | .
Cc1ccc2ccc3cc(C(=O)N4CCN(c5ccccc5)CC4)nc3c2[nH]1 | . | 18µM* | ? | . | .
CCn1cc(S(=O)(=O)CC(=O)Nc2ccc(OC)cc2)c2ccccc21 | -3% | -30% | -26% | -2% | ?
CC1C(=O)N(Cc2cn(CC3CCCCC3)nn2)CCS(=O)(=O)N1Cc1ccc(-c2ccccc2)cc1 (configuration not stated) | ? | 15µM* | 23µM* | ? | -18
COc1ccc(Oc2ncc3nc(-c4ccc(OC)cc4)c(=O)n(C)c3n2)cc1 | . | -15% | -11% | . | .
CCCn1c(C)cc(C(=O)COc2ccc(-c3nnco3)cc2)c1C | -11% | 7.3µM* | 4.6µM* | -1% | .
COCCCNC(=O)CN(CCc1ccccc1)S(=O)(=O)c1ccc(C)cc1 | -21% | ? | -1% | 1% | -24
COc1ccc2c(c1)cc(C(=O)N[C@@H](CCSC)C(=O)N1CCC(C(=O)O)CC1)n2C | 14% | 0% | -2% | 13% | 1
COc1ccc2c(c1OC)C(=O)N1C2SC(C)(C)[C@H]1C(=O)NCC(C)C (some centres not stated) | -2% | 6% | 3% | -2% | 0
COc1cc(/C=N/NC2=NS(=O)(=O)c3ccccc32)cc(OC)c1OC | 7% | -10% | 20% | 7% | 16
CC1(C)CC(=O)C2=C(C1)c1c(ccc3ccccc13)NC2c1ccc(C(=O)O)cc1 (configuration not stated) | -4% | 6% | 38% | -18% | 23
